# Screening results deposited in PubChem by National Center for Advancing Translational Sciences (NCATS).
# Hits are enriched below; roughly 18% of the tested compounds scored in any of these assays.
# VP16 counter: VP16 counterscreen qHTS for inhibitors of ROR gamma transcriptional activity. Drosophila S2 Gal4-VP16 UAS-luciferase, luminescence, 20 h. Potency, µM (series often up to 53.6 µM), without a hit: at the highest dose activity, negative = inhibition, most hits filed as inhibitors. 310,000 tested, 3.5% active;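 note: Gal4-VP16 expression switched on by copper sulfate through the metallothionein promoter; potency is the fitted concentration of half-maximal effect; nearly all actives have a fitted effect of over 50% in size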
# DT40 TDP1 no CPT: qHTS for Inhibitors of human tyrosyl-DNA phosphodiesterase 1 (TDP1): qHTS in cells in absence of CPT; DT40 Tdp1-/- hTDP1 cells, no CPT, ATP luminescence, 48 h; Potency, µM (highest dose often 46.2 µM), for the others: top-dose activity change, negative = growth inhibition, most hits filed as inhibitors; 420,000 tested, 15% active; AID 686978, 2013; note: potency is the fitted concentration of half-maximal effect; nearly all actives have a fitted effect of over 55% in size
#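 Readout: luminescence from CellTiter-Glo after 30 min in the dark at RT. Cells: DT40 Tdp1-/- with stable hTDP1, 400/well. Exposure: compounds alone, ≥48 hr, 37 °C.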
# RORg inh: qHTS for inhibitors of ROR gamma transcriptional activity | Nuclear receptor ROR-gamma (Mus musculus), P51450 | Drosophila S2 Gal4-RORgamma UAS-luciferase reporter, 20 h | Potency, µM (doses to about 53.6 µM), for inactives: top-dose activity change, negative = inhibition, most hits filed as inhibitors | 310,000 tested, 5.4% active; note: potency is the fitted concentration of half-maximal effect; nearly all actives have a fitted effect of over 60% in size
# Target sequence (P51450 whole entry, looked up, the tested form may be a part): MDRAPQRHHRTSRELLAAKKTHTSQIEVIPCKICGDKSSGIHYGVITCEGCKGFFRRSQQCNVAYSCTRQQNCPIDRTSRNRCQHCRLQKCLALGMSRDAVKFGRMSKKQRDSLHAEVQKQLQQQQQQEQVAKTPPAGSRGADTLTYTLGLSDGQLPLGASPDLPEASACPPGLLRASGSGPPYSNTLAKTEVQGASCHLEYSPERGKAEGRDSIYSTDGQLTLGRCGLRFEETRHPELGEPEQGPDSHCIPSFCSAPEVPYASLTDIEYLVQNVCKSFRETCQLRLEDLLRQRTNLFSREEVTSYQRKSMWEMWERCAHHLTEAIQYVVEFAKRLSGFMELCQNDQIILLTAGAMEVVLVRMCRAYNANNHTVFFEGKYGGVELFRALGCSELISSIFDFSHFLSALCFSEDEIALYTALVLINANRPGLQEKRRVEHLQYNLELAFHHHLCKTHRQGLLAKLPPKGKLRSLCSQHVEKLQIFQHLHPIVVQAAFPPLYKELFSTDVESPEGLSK
#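 Stable Schneider cell line, Gal4 DNA-binding domain fused to ROR gamma, UAS-luciferase. Cmpd 1 hr RT → CuSO4 700 uM final → 20 hr RT → luciferase reagent 10 min → luminescence.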
# IL-1B inflam inh: qHTS for Inhibitors of Inflammasome Signaling: IL-1-beta AlphaLISA Primary Screen; activity change, % at 57.5 µM; THP-1 LPS/ATP IL-1B secretion, AlphaLISA, 16 h; active compounds read low; 360,000 tested, 4.7% active; in the data active = activity change below about -50%; inconclusive = mostly about -30% to -49%
#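 THP-1 cells pretreated 1 hr with compounds (up to 57.5 uM final), then stimulated with LPS (250 ng/mL final) plus ATP (1.25 mM final); secreted IL-1B measured by AlphaLISA after 16 hr, decreased signal indicating inhibition.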
# TDP1 cell CPT: qHTS for Inhibitors of human tyrosyl-DNA phosphodiesterase 1 (TDP1): qHTS in cells in presence of CPT; Potency, µM (top dose mostly 46.2 µM), inactives show at the highest dose activity change, negative = growth inhibition, actives largely listed as inhibitors; chicken DT40 Tdp1-/-;hTDP1 cells + 20 nM CPT, ATP luminescence, 48 h; 420,000 tested, 12% active; note: potency is the fitted concentration of half-maximal effect; nearly all actives have a fitted effect of over 55% in size
#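 Chicken DT40 Tdp1-/- cells stably complemented with human TDP1 were seeded at 400 cells/well in medium containing 20 nM camptothecin, exposed to pin-transferred compounds, and grown at 37 °C for at least 48 hr. Viability was read as ATP luminescence.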
# LDHA inh: qHTS assay for inhibitors of human lactate dehydrogenase; L-lactate dehydrogenase A chain (Homo sapiens), P00338; purified LDHA, NADH/diaphorase-resazurin fluorescence; active compounds read low; activity change, % (values are at about 110 or 230 µM); AID 1347041, 2019; 480,000 tested, 0.15% active; in the data active = activity change below about -30%; inconclusive = mostly about -25% to -30%;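 note: plate controls were DMSO wells for no effect and wells without enzyme for full effect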
#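 Human LDH5 at 2 nM final in Tris HCl pH 7.4 with 0.06 mM NADH and 0.2 mM pyruvate, reacted 5 minutes at room temperature. Remaining NADH coupled via diaphorase/resazurin; resorufin fluorescence read at 0 and 20 minutes, normalized to enzyme-free and DMSO wells.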
# The depositor's hits bear a star; ? = inconclusive; · = no result given; [ ] = remark or other dose. Unless noted, calls come from the whole dose curve; as a rule, active = well fitted curve in the direction sought with a large enough effect; inconclusive = small, poorly fitted or top-dose-only effect, or another doubt; inactive = no such curve, though single readings can be large; an effect the other way counts as inactive or inconclusive. Unless noted, % is set by controls: 0 for no effect and ±100 for the full control effect.
SMILES,VP16 counter,DT40 TDP1 no CPT,RORg inh,IL-1B inflam inh,TDP1 cell CPT,LDHA inh
COc1cc(/C=N/n2c(C3CCCCC3)n[nH]c2=S)cc(Br)c1O,-22.0%,?,-42.3%,34.5,-13.8%,-1.9
CC(C)(C)C1CCC2(CC1)NC(=S)N(c1ccccc1)N2 (stereo not drawn),15.8µM*,?,10µM*,3.8,?,7.9
COc1ccc2c(c1)CC/C(=C\c1ccc(Br)cc1)C2=O,·,·,·,·,·,5.9
O=C(CSc1nnc(-c2ccccc2O)o1)N1CCc2ccccc2C1,?,?,10µM*,-4.0,?,-4.0
N#C/C(=C\c1ccc2ccccc2n1)c1nc2ccccc2s1,·,·,·,·,·,7.8
Cc1cc(N/N=C/c2ccc(O)cc2)c2cccc(C)c2n1,17.8µM*,?,?,?,?,4.3
CCOC(=O)NC(CNC(=O)CSc1ccccc1)CC(C)C (stereo not drawn),·,·,·,·,·,-1.2
Cc1ccc(S(=O)(=O)N2CCCCC2)cc1NC(=O)CCOc1ccccc1,6.2%,?,?,-1.9,?,-10.3
Cc1cccc(-c2nc(CN3CCCC(C(=O)NC4CCCCCC4)C3)c(C)o2)c1 (stereo not drawn),6.6%,18.4µM*,-11.7%,-65.7*,20.6µM*,3.3
COc1ccc(Nc2cc(C)nc(Nc3ccc(NC(=O)CC(C)(C)C)cc3)n2)cc1,·,·,·,·,·,4.3
COc1ccc(N2CCN(C(=O)c3ccc(N(C)S(=O)(=O)c4ccc(C)cc4)cc3)CC2)cc1,?,16.4µM*,-31.7%,0.0,16.4µM*,-5.1
COCCn1c(Cc2ccccc2)n[nH]c1=S,·,·,·,·,·,6.3
COc1cccc(CNS(=O)(=O)c2ccc(-c3ccc(=O)[nH]n3)o2)c1,·,·,·,·,·,-3.8
COc1ccc(-n2c(=S)[nH]c3cc(C(=O)NCCCN4CCOCC4)ccc3c2=O)cc1,-4.6%,-3.9%,-42.3%,43.1,6.3%,-1.3
COCCCNCCC(CCC(C)C)c1ccc2c(c1)OCO2 (stereo not drawn),0.5%,20.6µM*,-3.5%,-70.5*,?,-12.4
COc1ccc(N(CC(=O)NCCc2ccc(C)cc2)S(=O)(=O)c2c(C)noc2C)cc1,-0.5%,?,35.2%,-10.9,20.6µM*,0.3
N#CCSc1nnc(-c2ccccc2F)n1-c1ccccc1,·,·,·,·,·,-1.7
CN(CC(=O)NC(=O)NCC(F)(F)F)Cc1cccc(F)c1,·,·,·,·,·,11.7
O=C(Nc1ccc(N2CCN(C(=O)c3ccco3)CC2)c(Cl)c1)c1c(F)c(F)c(F)c(F)c1F,?,18.4µM*,-24.2%,-90.3*,14.6µM*,-0.4
Cc1ccc(Cl)cc1N1CCN(C(=O)c2cc3c(=O)n(C)c4ccccc4c3s2)CC1,·,2.2%,·,·,7.7%,-4.6
COCCN1Cc2cccc(C(=O)Nc3ccc(-c4nc5ccccc5[nH]4)cc3)c2C1=O,-7.2%,-26.2%,22.1%[10 µM],-16.6,-23.1%,-8.5
CCOC(=O)c1cc(-c2ccc(OC)cc2)n(CCC(=O)NC2CCCCC2)c1C,·,16.4µM*,·,·,20.6µM*,-6.9
Cc1ccc(NC(=O)c2oc3ccc(S(=O)(=O)N4CCC5(CC4)OCCO5)cc3c2C)c(C)c1,·,6.51µM*,·,·,8.2µM*,-8.3
N#CC1=C(N)Oc2nc[nH]c(=O)c2C1c1ccc2c(c1)OCO2 (stereo not drawn),·,·,·,·,·,6.4
COCCn1cc(C(=S)N2CCCCC2)c2ccccc21,?,?,15.8µM*,-19.2,0.4%,-7.3
SMILES,VP16 counter,DT40 TDP1 no CPT,RORg inh,IL-1B inflam inh,TDP1 cell CPT,LDHA inh
NS(=O)(=O)Cc1ccc(CNC(=O)c2cccc(F)c2)cc1,·,·,·,·,·,1.6
CC(C)(C)c1ccc(S(=O)(=O)NCc2ccc(C(=O)NCc3ccccn3)cc2)cc1,0.7%,18.4µM*,23.7%,-1.6,20.6µM*,-7.0
O=C(Nc1ccc(Cl)cc1C(F)(F)F)c1ccc(Cl)c(Cl)c1,·,·,·,·,·,8.5
CC(Sc1ccc2c(c1)OCCCO2)C(=O)Nc1ccc(Br)cc1 (stereo not drawn),·,·,·,·,·,17.3
COc1ccc(CCNc2nc3c(c(=O)n(C)c(=O)n3C)n2Cc2ccccc2Cl)cc1OC,·,7.31µM*,·,·,13µM*,-1.1
C#Cc1cccc(Nc2ncnc3cc(OC)c(OC)cc23)c1,·,23.1µM*,·,·,?,·
Cn1c(=O)c2c(nc(CN3CCN(C(=O)c4ccco4)CC3)n2CCCc2ccccc2)n(C)c1=O,-4.3%,20.6µM*,35.7%,9.6,?,-6.9
Cc1ccc(S(=O)(=O)Oc2ccccc2/C=N/NC(N)=S)cc1,?,6.51µM*,?,16.5,4.11µM*,-1.1
CNC[C@H](Cc1ccccc1)NC[C@@H](Cc1cccc2ccccc12)NCCc1ccc(C)cc1,?,14.6µM*,?,-106.5*,18.4µM*,-0.4
CCOc1ccc(CNc2ncc(-c3ccccc3)n2C)cc1,0.0%,?,-41.0%,-12.0,-19.6%,-17.4
COCCCNc1nc2c(c(=O)n(C)c(=O)n2C)n1Cc1ccccc1,·,11.6µM*,·,·,16.4µM*,-1.5
O=C1CCSc2c1cccc2C(=O)NCC1CCN(Cc2cccc(F)c2)CC1,·,·,·,·,·,10.2
COc1cc(/C=N/n2c(C)nc3ccccc3c2=O)ccc1O,-0.1%,-2.8%,19.5%,-25.5,-14.8%,-0.3
O/N=C/c1cc(Br)ccc1OCc1ccccc1F,·,-18.7%,·,-62.7*,-5.5%,1.0
CC1=C(C(=O)Nc2ccccc2C)C(c2ccccn2)n2nc(SCc3ccccc3F)nc2N1 (stereo not drawn),·,10.3µM*,·,·,6.51µM*,-0.2
Cc1ccnc2c([N+](=O)[O-])cccc12,·,?,·,·,22.4µM*,-8.8
COc1ccc2oc(=O)c(-c3csc(Nc4ccc(Cl)cc4)n3)cc2c1,·,·,·,·,·,-7.4
CCOC(=O)c1cccc(S(=O)(=O)N(CCO)Cc2cc3cc(OC)ccc3[nH]c2=O)c1,-13.4%,-7.2%,10.1%,0.0,-15.5%,6.0
Cc1nc2ccc(Cl)cc2cc1C(=O)Nc1ccc(C(=O)N(C)C)cc1,·,·,·,·,·,9.5
CCOC(=O)C1CCN(c2nc3ccccc3nc2C(C#N)C(=O)OC(C)C)CC1 (stereo not drawn),0.8%,11.6µM*,10.3%,-16.9,16.4µM*,-1.1
COC(=O)CCC1(C(=O)OC)c2ccccc2-c2ccccc21,·,·,·,·,·,8.2
CC1CN(C(=O)Nc2ccccc2)c2ccccc2-[n+]2ccsc21 (stereo not drawn),-5.2%,11.6µM*,-4.7%,-18.2,3.66µM*,-4.2
